The text below walks through data of PubChem BioAssay (Tox21).

Assay [1] in a line: Human pregnane X receptor (PXR) small molecule agonists, qHTS cell viability counter screen (AID 1346977). Also: nearly all actives have a fitted effect of over 50% in size. Also: potency is read from the fitted curve at half-maximal effect. The method, boiled down: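 PXR-Luc HepG2 cells in medium with 5% charcoal-stripped FBS were pre-incubated 5hr, then exposed to compounds for 24hr at 37C. Viability was read in the same wells by CellTiter-Fluor fluorescence, reagent added after 23hr with a 1hr incubation.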
A general note: In qHTS, concentration-response curves come from the screen itself.

Assay [2] can be described thus: Caspase-3/7 induction in HepG2 cells by small molecules, qHTS assay (AID 1346978). Also: nearly all actives have a fitted effect of over 15% in size. In a few lines:
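Wild-type HepG2 cells (2,000/well) were settled 5 h at 37 C, 5% CO2, then exposed to compounds in DMSO for 17 h. Caspase-3/7 activity was read by luminescence 30 min after adding Caspase-Glo 3/7 reagent at room temperature.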

Assay [3] in a line: Caspase-3/7 induction in CHO-K1 cells by small molecules, qHTS cell viability counter screen (AID 1346979). Also: nearly all actives have a fitted effect of over 35% in size. Also: potency is read from the fitted curve at half-maximal effect. The method, boiled down: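 Wild-type CHO-K1 cells were seeded at 1,500 per well, rested 5hr at 37 C, then exposed to compounds in DMSO. After 16hr, CellTiter-Fluor reagent was added and fluorescence read 1hr later as the viability measure.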
Assay [4] can be described thus: Caspase-3/7 induction in CHO-K1 cells by small molecules, qHTS assay (AID 1346980). Also: nearly all actives have a fitted effect of over 15% in size. The method, boiled down: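 Wild-type cells were seeded at 1,500 per well and settled 5 hr at 37 C, 5% CO2, then exposed to DMSO-dissolved compounds for 17 hr. Caspase-Glo 3/7 reagent was added, and luminescence was read after 30min at room temperature.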
Assay [5] deals with Nuclear receptor subfamily 1 group I member 2 (Homo sapiens) (UniProt O75469). Nature of the assay: Human pregnane X receptor (PXR) small molecule agonists, qHTS assay (AID 1346982). Also: nearly all actives have a fitted effect of over 35% in size. Also: potency is read from the fitted curve at half-maximal effect. The method, boiled down: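 Luciferase signal from ONE-Glo (30 min, room temperature) measured activation of hPXR-driven CYP3A4 reporter expression in PXR-Luc HepG2 cells treated with compounds for 24 hr at 37 C.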
Nuclear receptor subfamily 1 group I member 2 (Homo sapiens), sequence (O75469 whole entry, looked up): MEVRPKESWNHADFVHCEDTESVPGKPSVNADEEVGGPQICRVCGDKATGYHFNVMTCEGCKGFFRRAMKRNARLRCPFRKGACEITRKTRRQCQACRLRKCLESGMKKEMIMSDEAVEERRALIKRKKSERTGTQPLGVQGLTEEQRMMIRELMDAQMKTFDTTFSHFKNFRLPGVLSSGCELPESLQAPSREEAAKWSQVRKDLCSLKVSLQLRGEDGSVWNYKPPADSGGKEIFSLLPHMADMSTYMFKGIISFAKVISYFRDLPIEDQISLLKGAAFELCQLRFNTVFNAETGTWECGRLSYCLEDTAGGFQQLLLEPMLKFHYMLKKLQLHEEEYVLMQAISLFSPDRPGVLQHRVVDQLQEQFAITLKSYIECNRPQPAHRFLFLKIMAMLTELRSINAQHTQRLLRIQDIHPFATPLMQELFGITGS

Assay [6] addresses Cytochrome P450 1A2 (Homo sapiens) (UniProt P05177). Nature of the assay: Cytochrome P450 Family 1 Subfamily A Member 2 (CYP1A2) small molecule antagonists: luciferase reporter qHTS assay (AID 1671199). Also: nearly all actives have a fitted effect of over 50% in size. Also: potency is read from the fitted curve at half-maximal effect. The method, boiled down:
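P450-Glo CYP1A2, 1536-well qHTS: enzyme/proluciferin substrate + cpd (DMSO), 10 min RT; NADPH regen, 1 h RT; detection reagent, 20 min; luminescence, RLU.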
On the technique in general: In a reporter assay the amount or activity of a reporter protein is the signal.

Assay [7] has as its target Voltage-gated inwardly rectifying potassium channel KCNH2 (Homo sapiens) (UniProt Q12809). Briefly: Human Ether-a-go-go-Related Gene (hERG) channel small molecule antagonists: fluorescence cell-based qHTS assay (AID 1671200).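 Also: hERG-expressing U2OS cells given a thallium stimulus after FluxOR II dye loading; series mostly up to about 77 µM; nearly all actives have a fitted effect of over 50% in size.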 The method, boiled down: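 U2OS cells expressing the channel were plated at 1000 cells/well, incubated overnight at 37 C, then loaded with FluxOR II thallium-sensitive dye for 1 h at room temperature in the dark, with a further 10 min at room temperature before stimulation.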
In general terms: The hERG channel carries a current that helps repolarise heart muscle cells.

Assay [8] can be described thus: Caspase-3/7 induction in HepG2 cells by small molecules, qHTS cell viability counter screen (AID 1346981). Also: nearly all actives have a fitted effect of over 30% in size. Also: potency is read from the fitted curve at half-maximal effect. The method, boiled down: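 HepG2, WT, 2,000 cells/well; 5 hr pre-incubation 37 C/5% CO2; compound pin-transferred from DMSO; 16 hr exposure; CellTiter-Fluor, 1 hr; fluorescence read.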
Assay [9] has as its target Cytochrome P450 2D6 (Homo sapiens) (UniProt P10635). Briefly: Cytochrome P450 Family 2 Subfamily D Member 6 (CYP2D6) small molecule antagonists: luciferase reporter qHTS assay (AID 1671196). Also: series mostly up to about 120 µM; nearly all actives have a fitted effect of over 50% in size. The method, boiled down: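 Read-out is luminescence from luciferin formed by CYP2D6 turnover of a proluciferin substrate, recorded as relative luminescence units. Reactions ran 1 h at room temperature after NADPH regeneration solution was added.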

The target in assay [10] is Cytochrome P450 2C9 (Homo sapiens) (UniProt P11712). Nature of the assay: Cytochrome P450 Family 2 Subfamily C Member 9 (CYP2C9) small molecule antagonists: luciferase reporter qHTS assay (AID 1671198). Also: nearly all actives have a fitted effect of over 50% in size. Also: potency is read from the fitted curve at half-maximal effect. The method, boiled down:
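CYP2C9 activity was measured with a P450-Glo proluciferin substrate. Enzyme–substrate mix was held with compound for 10 min at room temperature, then NADPH regeneration solution was added for 1 h at 37C. Luciferin product was read as luminescence.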

In assay [11] the target is Cytochrome P450 2C19 (Homo sapiens) (UniProt P33261). Nature of the assay: Cytochrome P450 Family 2 Subfamily C Member 19 (CYP2C19) small molecule antagonists: luciferase reporter qHTS assay (AID 1671197). Also: nearly all actives have a fitted effect of over 65% in size. Also: potency is read from the fitted curve at half-maximal effect. In a few lines:
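Relative luminescence units recorded 20 min after the detection reagent stopped a 1 h, 37C CYP2C19 reaction on proluciferin substrate, which was started by NADPH regeneration following 10 min room-temperature compound preincubation; ketoconazole positive control.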

Assay [12] addresses Cytochrome P450 3A4 (Homo sapiens) (UniProt P08684). Briefly: Cytochrome P450 Family 3 Subfamily A Member 4 (CYP3A4) small molecule antagonists: luciferase reporter qHTS assay (AID 1671201). Also: nearly all actives have a fitted effect of over 50% in size. Also: potency is read from the fitted curve at half-maximal effect. In a few lines:
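P450-Glo CYP3A4 system with proluciferin substrate; compounds preincubated 10 min RT with enzyme-substrate mix, then NADPH regeneration added for 1 h RT. Detection reagent 20 min, luminescence read as relative luminescence units.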

Assay [13] has as its target Nuclear receptor subfamily 1 group I member 2 (Rattus norvegicus) (UniProt Q9R1A7). Briefly: Rat pregnane X receptor (rPXR) activation by small molecules, qHTS assay (AID 1346983). Also: nearly all actives have a fitted effect of over 20% in size. The conditions noted are these: rPXR luciferase reporter cells, One-Glo luminescence, 24 h; max activation: active compounds read high. In a few lines: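 Cell-based rPXR luciferase reporter assay, 2,000 cells per well, rested 5hr at 37 C before compound addition in DMSO, then 24 hr at 37 C. One-Glo reagent was added and luminescence read after 30 min at room temperature.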

The target of assay [14] is Nuclear receptor subfamily 1 group I member 2 (Homo sapiens) (UniProt O75469). Briefly: CYP3A4 induction through human pregnane X receptor (PXR) by small molecules, qHTS assay (AID 1346984). Also: nearly all actives have a fitted effect of over 40% in size. The method, boiled down: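 Luminescence readout: luciferase signal after One-Glo (30 min, room temperature), following 3 h at 37C with 3uM final Luciferin-IPA P450 substrate. Cells were DPX-2 (HepG2, PXR/CYP3A4-luc co-transfected) dosed for 24 h.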

Assay [15] shares this target. Briefly: Human pregnane X receptor (PXR) activation by small molecules, qHTS assay (AID 1346985). Also: nearly all actives have a fitted effect of over 40% in size. The method, boiled down:
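DPX-2 cells (HepG2 co-transfected with a PXR response element and a CYP3A4-promoter luciferase construct) were seeded at 2,000 per well, rested 5 hr at 37C, then exposed to DMSO-dissolved compounds for 24 hr. Activation was read as luciferase luminescence.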

The structures appear in SMILES notation. Unmarked numbers belong to inactive results. Inconclusive results are not listed. Activity calls are given as the source filed them. Calls follow the shape of the dose curve; as a rule, active = well fitted curve in the direction sought with a large enough effect in the repeat runs; inconclusive = weak or mixed curves; inactive = no such curve, though single readings can be large; an effect the other way counts as inactive or inconclusive.
% is scaled to controls: 0 for no effect and ±100 for the full control effect.

Voltage-gated inwardly rectifying potassium channel KCNH2 (Homo sapiens), sequence (Q12809 whole entry, looked up): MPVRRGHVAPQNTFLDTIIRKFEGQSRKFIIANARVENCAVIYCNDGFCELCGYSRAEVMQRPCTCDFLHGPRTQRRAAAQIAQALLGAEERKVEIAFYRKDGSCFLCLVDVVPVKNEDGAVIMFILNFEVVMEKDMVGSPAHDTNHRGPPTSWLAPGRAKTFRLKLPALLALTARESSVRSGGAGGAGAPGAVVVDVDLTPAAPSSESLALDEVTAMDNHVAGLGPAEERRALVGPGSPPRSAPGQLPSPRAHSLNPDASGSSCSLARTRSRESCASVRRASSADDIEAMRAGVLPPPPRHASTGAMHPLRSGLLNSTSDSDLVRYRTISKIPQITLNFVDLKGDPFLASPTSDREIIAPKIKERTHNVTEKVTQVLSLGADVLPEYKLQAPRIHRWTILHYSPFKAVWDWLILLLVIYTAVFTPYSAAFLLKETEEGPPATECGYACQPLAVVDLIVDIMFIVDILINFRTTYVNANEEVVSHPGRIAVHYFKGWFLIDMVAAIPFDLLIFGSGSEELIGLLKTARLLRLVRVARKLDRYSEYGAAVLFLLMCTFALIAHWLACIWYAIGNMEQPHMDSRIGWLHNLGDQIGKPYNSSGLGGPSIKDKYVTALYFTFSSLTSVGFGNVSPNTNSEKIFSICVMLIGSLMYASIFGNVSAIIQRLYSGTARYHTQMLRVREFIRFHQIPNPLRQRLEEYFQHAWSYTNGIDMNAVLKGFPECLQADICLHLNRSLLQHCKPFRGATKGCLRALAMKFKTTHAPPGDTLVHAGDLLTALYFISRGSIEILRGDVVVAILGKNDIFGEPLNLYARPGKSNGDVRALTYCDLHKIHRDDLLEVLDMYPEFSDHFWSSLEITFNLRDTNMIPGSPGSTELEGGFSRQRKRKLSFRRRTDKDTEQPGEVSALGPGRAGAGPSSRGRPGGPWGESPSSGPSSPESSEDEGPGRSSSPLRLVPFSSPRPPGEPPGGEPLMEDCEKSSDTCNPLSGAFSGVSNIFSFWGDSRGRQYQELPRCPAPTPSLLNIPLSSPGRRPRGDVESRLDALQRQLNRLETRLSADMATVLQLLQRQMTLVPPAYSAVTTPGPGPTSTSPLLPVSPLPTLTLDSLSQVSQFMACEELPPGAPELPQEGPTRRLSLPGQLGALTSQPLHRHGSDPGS
Cytochrome P450 3A4 (Homo sapiens), sequence (P08684 whole entry, looked up): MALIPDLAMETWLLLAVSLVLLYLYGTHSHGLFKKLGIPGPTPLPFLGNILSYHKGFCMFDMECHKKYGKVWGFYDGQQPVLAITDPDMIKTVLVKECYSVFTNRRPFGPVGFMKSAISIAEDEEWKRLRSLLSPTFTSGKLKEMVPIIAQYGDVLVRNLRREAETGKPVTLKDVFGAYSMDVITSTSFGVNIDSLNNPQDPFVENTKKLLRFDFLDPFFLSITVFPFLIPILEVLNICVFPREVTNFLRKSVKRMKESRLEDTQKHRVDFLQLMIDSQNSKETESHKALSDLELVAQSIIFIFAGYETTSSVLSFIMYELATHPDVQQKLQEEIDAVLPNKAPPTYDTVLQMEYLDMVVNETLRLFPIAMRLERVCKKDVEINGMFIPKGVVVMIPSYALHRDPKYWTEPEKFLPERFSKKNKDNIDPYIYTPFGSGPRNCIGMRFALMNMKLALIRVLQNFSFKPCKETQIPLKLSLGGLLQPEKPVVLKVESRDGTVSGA
Cytochrome P450 2C19 (Homo sapiens), sequence (P33261 whole entry, looked up): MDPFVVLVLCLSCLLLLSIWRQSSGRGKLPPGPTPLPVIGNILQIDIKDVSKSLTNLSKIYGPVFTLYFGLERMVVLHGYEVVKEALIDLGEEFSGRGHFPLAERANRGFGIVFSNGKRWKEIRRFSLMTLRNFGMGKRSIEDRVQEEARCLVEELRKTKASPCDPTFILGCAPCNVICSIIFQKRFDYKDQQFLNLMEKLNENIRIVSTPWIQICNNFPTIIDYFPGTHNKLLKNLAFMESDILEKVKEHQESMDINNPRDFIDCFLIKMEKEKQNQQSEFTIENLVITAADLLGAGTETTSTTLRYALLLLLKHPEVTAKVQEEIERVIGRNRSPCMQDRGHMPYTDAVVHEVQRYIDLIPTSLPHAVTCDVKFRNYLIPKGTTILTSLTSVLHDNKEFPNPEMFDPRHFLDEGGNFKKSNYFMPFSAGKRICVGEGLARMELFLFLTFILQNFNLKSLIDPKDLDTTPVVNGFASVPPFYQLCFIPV
Cytochrome P450 2C9 (Homo sapiens), sequence (P11712 whole entry, looked up): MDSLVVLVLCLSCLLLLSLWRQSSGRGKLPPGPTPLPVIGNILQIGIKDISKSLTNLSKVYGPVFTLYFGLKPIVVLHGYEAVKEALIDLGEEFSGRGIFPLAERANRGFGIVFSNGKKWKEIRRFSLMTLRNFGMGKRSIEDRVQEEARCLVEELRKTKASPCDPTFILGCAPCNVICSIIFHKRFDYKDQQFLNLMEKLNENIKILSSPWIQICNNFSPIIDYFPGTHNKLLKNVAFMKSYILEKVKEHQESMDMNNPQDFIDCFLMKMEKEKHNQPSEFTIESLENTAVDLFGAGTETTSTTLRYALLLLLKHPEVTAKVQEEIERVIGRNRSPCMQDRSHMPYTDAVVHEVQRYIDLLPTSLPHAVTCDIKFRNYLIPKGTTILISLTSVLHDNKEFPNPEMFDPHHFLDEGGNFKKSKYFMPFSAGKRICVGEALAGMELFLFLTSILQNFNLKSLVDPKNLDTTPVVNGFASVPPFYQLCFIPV
Cytochrome P450 1A2 (Homo sapiens), sequence (P05177 whole entry, looked up): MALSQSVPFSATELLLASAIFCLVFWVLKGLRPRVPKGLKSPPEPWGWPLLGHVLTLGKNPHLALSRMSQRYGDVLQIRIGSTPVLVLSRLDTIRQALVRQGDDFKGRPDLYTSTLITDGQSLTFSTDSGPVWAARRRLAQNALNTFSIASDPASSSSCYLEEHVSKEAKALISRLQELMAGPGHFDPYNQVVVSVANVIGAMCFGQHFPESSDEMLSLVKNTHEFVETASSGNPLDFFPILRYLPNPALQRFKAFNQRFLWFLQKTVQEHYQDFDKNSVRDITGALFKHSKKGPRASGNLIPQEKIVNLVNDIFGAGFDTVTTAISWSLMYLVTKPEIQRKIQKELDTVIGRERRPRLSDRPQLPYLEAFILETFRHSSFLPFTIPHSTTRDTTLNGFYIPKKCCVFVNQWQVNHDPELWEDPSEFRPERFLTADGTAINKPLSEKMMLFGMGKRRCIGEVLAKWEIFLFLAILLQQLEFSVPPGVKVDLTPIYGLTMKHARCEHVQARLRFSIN
Cytochrome P450 2D6 (Homo sapiens), sequence (P10635 whole entry, looked up): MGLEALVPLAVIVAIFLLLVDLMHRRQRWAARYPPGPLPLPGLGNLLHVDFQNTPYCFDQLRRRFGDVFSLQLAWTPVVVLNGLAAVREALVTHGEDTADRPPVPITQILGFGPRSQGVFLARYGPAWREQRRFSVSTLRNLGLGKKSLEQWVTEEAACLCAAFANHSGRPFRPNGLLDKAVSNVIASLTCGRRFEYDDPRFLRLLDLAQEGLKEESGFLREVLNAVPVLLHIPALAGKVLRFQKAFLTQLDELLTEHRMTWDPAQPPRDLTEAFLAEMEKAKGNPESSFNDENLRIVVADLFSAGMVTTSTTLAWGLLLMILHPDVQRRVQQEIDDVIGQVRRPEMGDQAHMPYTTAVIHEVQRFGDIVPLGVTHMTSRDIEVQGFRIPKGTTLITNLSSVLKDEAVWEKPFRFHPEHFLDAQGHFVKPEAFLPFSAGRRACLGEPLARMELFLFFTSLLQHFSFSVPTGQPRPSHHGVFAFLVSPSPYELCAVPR
Nuclear receptor subfamily 1 group I member 2 (Rattus norvegicus), sequence (Q9R1A7 whole entry, looked up): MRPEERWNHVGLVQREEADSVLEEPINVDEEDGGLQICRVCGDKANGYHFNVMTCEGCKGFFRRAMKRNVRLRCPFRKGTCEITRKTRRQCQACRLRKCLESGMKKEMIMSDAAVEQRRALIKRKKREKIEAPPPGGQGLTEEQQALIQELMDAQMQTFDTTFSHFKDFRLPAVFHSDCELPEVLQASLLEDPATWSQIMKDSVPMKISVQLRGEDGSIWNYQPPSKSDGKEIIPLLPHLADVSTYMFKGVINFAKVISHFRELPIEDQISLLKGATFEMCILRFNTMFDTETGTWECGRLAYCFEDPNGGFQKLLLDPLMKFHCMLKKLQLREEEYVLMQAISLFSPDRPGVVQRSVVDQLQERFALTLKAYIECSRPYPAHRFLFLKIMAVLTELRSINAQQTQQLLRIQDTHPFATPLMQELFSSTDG

In the case of `Cn1c(=O)c2c(ncn2CC(=O)O)n(C)c1=O`, the Potency result in [1], in assay [2], in assay [3], in assay [5], in assay [6] and in [7] was “inactive” throughout. In addition, the compound was classed as inactive in assay [4].
Regarding `COC(=O)c1cc(S(N)(=O)=O)ccc1OC`, the Potency result in [1], in assay [2], in assay [3], in assay [8], in [9] and in assay [10] was “inactive” throughout. The Potency entry in [7] is “inactive”. Further, the compound was called inactive in assay [4].
As for `CN1CCCN=C1/C=C/c1cccs1`, the Potency result in assay [1], in [2], in [3], in assay [8] and in [7] was “inactive” each time. Further, in assay [4], the compound was classed as inactive.
Turning to `Cc1ccc(S)cc1`, the Potency entry in assay [1], in [2], in assay [3], in assay [5], in [9] and in assay [7] was “inactive” in each case. The Potency entry in assay [12] was “inactive”. In addition, the call in assay [4] was inactive. Moreover, the Potency in assay [11] was 39.9 µM (active); in [10], 35.6 µM (active).
In the case of `NC(=O)Nc1ccc(Cl)cc1`, the Potency entry in assay [1], in [2], in [3], in [8], in assay [5] and in assay [7] was “inactive” each time. In addition, in assay [12], the Potency entry was “inactive”. The compound was called inactive in assay [4]. In addition, the Potency in [11] is 79.3 µM (active); in assay [6], 31.6 µM (active).
Consider `CCOC(=O)c1ccccc1OC`, for which the Potency result in assay [1], in assay [2], in assay [3], in [5], in assay [9] and in assay [10] was “inactive” throughout. For the same compound, the Potency result in assay [7] was “inactive”. Besides, the compound was classed as inactive in assay [4]. The Potency is 79.6 µM (active) in [11] and 35.6 µM (active) in assay [6].
Turning to `CCCCC1C(=O)N(c2ccccc2)N(c2ccc(O)cc2)C1=O` (stereo unspecified), the Potency in assay [1] is 26.6 µM (active); in assay [3], 3.76 µM (active); in [8], 29.8 µM (active); in assay [5], 11.9 µM (active); in assay [11], 17.4 µM (active); in [10] it was 9.77 µM (active). Further, the Potency result in assay [2], in assay [14], in assay [15], in assay [6] and in [7] was “inactive” each time. For the same compound, the max activation in assay [13] was 1.09%.
Consider `CCn1nc(C)c2c1C(=O)NCC(c1ccc(O)cc1)=N2`, for which the Potency result in [1], in assay [2], in assay [3], in assay [8], in assay [11] and in [7] was “inactive” each time. In addition, the result in assay [4] was inactive. Further, the results for the Potency in [10], in [6] and in assay [12] were 44.8 µM (active), 63.3 µM (active) and 31.7 µM (active), respectively.
As for `c1ccc(COCc2ccccc2)cc1`, the Potency result in assay [1], in assay [2], in assay [3], in assay [5], in [9] and in [6] was “inactive” in each case. The Potency entry in [7] and in assay [12] was “inactive” each time. In [4], the result was inactive.
Take `CCCOC(=O)c1ccc(N)cc1`: the Potency result in [1], in [2], in [3], in assay [14], in assay [15] and in [7] was “inactive” throughout. In addition, the call in assay [4] was inactive. For the same compound, the max activation in assay [13] was 14.2%. The Potency in assay [11] was 24.5 µM (active).
